Screening results (PubChem BioAssay)
This excerpt belongs to a sample that is enriched for hits.
DT40 TDP1 no CPT – qHTS for Inhibitors of human tyrosyl-DNA phosphodiesterase 1 (TDP1): qHTS in cells in absence of CPT | DT40 Tdp1-/- hTDP1 cells, no CPT, ATP luminescence, 48 h | Potency, µM (highest dose often 46.2 µM), without a hit: at the top dose activity change, negative = growth inhibition, usual class: inhibitors | actives 15% (n = 420,000) | AID 686978, 2013; note: potency is the fitted concentration of half-maximal effect; nearly all actives have a fitted effect of over 55% in size
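Chicken DT40 Tdp1-/- cells stably complemented with human TDP1 were seeded at 400 cells/well with DMSO in place of 20 nM camptothecin. After compound pinning, cells grew at least 48 hr at 37 °C; viability read by CellTiter-Glo luminescence.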
DT40 TDP1 CPT – growth inhibition of DT40 Tdp1-/-;hTDP1 cells with camptothecin (screen for TDP1 inhibitors). chicken DT40 Tdp1-/-;hTDP1 cells + 20 nM CPT, ATP luminescence, 48 h. Potency, µM (highest dose often 46.2 µM), inactives show top-dose activity change, negative = growth inhibition, usual class: inhibitors. actives 12% (n = 420,000); note: potency is the fitted concentration of half-maximal effect; nearly all actives have a fitted effect of over 55% in size
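Chicken DT40 Tdp1-/- cells stably complemented with human TDP1 were seeded at 400 cells/well in medium containing 20 nM camptothecin, exposed to pin-transferred compounds, and grown at 37 °C for at least 48 hr. Viability was read as ATP luminescence.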
ALOX12 inh – ALOX12 (human) lipoxygenase inhibition. AID 1671190. Potency, µM (highest dose often 108 µM), without a hit: at the highest dose activity change, negative = inhibition, most hits filed as inhibitors. purified 12hLO, xylenol orange hydroperoxide absorbance. actives 1.1% (n = 580,000). P18054; note: potency is the fitted concentration of half-maximal effect
Target sequence (P18054 whole entry, looked up): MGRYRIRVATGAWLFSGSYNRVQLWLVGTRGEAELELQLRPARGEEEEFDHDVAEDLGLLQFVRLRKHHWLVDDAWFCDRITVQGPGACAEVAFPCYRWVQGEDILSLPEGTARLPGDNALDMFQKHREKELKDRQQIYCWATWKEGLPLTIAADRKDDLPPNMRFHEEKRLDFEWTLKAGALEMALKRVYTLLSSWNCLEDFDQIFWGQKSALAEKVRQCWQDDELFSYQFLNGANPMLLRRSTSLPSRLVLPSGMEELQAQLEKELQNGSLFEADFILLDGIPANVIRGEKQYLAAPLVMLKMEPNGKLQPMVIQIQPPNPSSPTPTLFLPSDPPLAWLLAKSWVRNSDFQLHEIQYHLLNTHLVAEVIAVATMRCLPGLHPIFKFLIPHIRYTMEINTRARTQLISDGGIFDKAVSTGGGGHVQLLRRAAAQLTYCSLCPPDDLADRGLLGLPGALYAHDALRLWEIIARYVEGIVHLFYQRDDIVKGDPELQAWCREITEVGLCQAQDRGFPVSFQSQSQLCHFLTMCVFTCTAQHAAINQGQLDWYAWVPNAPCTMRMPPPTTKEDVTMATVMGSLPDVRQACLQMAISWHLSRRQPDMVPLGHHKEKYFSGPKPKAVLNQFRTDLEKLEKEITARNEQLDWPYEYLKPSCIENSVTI
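Purified human 12hLO at 150 nM in 25 mM Hepes, 0.01% Triton X-100, pH 7.0, preincubated 15 min at room temperature with compound. Reaction started with 40 uM arachidonic acid, 30 min at room temperature. Hydroperoxide measured by Fe-xylenol orange, 573/405 nm absorbance ratio.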
HT1080-NT tox – kills 2HG-producing HT-1080-NT fibrosarcoma cells; HT-1080-NT fibrosarcoma viability, CellTiter-Glo ATP luminescence, 48 h; Potency, µM (doses to about 46.1 µM), without a hit: at the top dose activity, negative = less viability, actives largely listed as cytotoxic; actives 1.6% (n = 360,000);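 note: NT is the 2HG producing partner of a matched IDH1 knockdown line; potency is the fitted concentration of half-maximal effect; 0% = DMSO-treated cells and -100% = media-only wells without cells; nearly all actives have a fitted effect of over 55% in size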
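A 48-hour cytotoxicity screen used HT-1080-NT cells plated 2 hours before compound delivery. ATP-based CellTiter-Glo luminescence measured viability, normalized to DMSO and no-cell controls.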
HT1080 IDH1KD tx – kills HT-1080 cells with IDH1 knockdown. HT-1080 IDH1 knockdown viability, ATP luminescence, 48 h. Potency, µM (series often up to 46.1 µM), inactives show at the top dose activity, negative = toxicity, most hits filed as cytotoxic. actives 2% (n = 360,000). AID 686971;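 note: potency is the fitted concentration of half-maximal effect; 0% = DMSO wells and -100% = cell-free medium wells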
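% activity derives from luminescence (CellTiter-Glo), normalised to DMSO and no-cell wells. HT-1080-IDH1KD cells, 750/well, had 48 h compound exposure at 37 °C.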
IL1B secr inh – inflammasome signaling inhibition, IL-1 beta readout. THP-1 LPS/ATP IL-1B secretion, AlphaLISA, 16 h; hits give low values. activity change, % at 57.5 µM. actives 4.7% (n = 360,000); in the data active = activity change below about -50%; inconclusive = mostly about -30% to -49%
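THP-1 cells pretreated 1 hr with compounds (up to 57.5 uM final), then stimulated with LPS (250 ng/mL final) plus ATP (1.25 mM final); secreted IL-1B measured by AlphaLISA after 16 hr, decreased signal indicating inhibition.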
An asterisk follows results filed as active; ? = inconclusive; . = no result given; [ ] = another dose, or the depositor's remark. Unless noted, calls come from the whole dose curve; as a rule, active = well fitted curve in the direction sought with a large enough effect; inconclusive = small, poorly fitted or top-dose-only effect, or another doubt; inactive = no such curve, though single readings can be large; an effect the other way counts as inactive or inconclusive. Unless noted, % is set by controls: 0 for no effect and ±100 for the full control effect.

SMILES	DT40 TDP1 no CPT	DT40 TDP1 CPT	ALOX12 inh	HT1080-NT tox	HT1080 IDH1KD tx	IL1B secr inh
O=C(NCCc1ccc(Cl)cc1)C1CCc2nnc(-c3ccc(Cl)cc3Cl)n21 (stereo not drawn)	.	.	1%[6.33 µM]	.	.	.
CC(=O)Nc1ccc(NC(=O)C2Cc3c(-c4cccc(NC(C)=O)c4)ccnc3O2)cc1 (stereo not drawn)	-14%	-13%	-11%	0%	23%	-25
COc1ccc(S(=O)(=O)NCc2ccc(C(=O)N3CCc4ccccc4C3)cc2)cc1	23µM*	23µM*	-3%	4%	-1%	-2
Cn1nc([N+](=O)[O-])nc1Sc1nnc(-c2ccccc2)o1	4.6µM*	5.2µM*	-3%	?	?	-96*
O=C(Nc1cc(SCCO)cc([N+](=O)[O-])c1)c1ccco1	?	-5%	23%	1%	-3%	-4
COc1ccc(-c2noc(-c3cccn3CC(=O)N(C)c3ccc(F)cc3)n2)cc1F	.	.	15%	.	.	.
CCOC(=O)C1(Cc2ccccc2C(F)(F)F)CCN(C2CCN(C(C)C)CC2)CC1	23µM*	23µM*	0%	?	15µM*	13
CCN(C(=O)COC(=O)Cc1sc(N)nc1-c1ccc(C)cc1)c1cccc2ccccc12	.	.	-2%	.	.	.
Cc1ccc(-n2c(SCC(=O)NCC3CCCO3)nc3ccccc3c2=O)cc1 (stereo not drawn)	-1%	?	10%	-1%	1%	-25
O=S(=O)(c1ccccc1)N1CCC(O)(CSc2ccc(Cl)cc2)CC1	26µM*	?	1%	?	-15%	?
Cc1ccc(NC(=O)CN(C)C(=O)C2CCN(c3ccc(C(F)(F)F)cn3)CC2)cc1	.	.	6%	.	.	.
Cc1cccc(NC(=O)CCNS(=O)(=O)c2cccc3nonc23)c1C	1%	5%	-1%	0%	8%	-10
O=C(N/N=C/c1cccs1)c1cccc(Br)c1	.	.	27%	.	.	.
COc1ccc(OCCSc2ccc(S(=O)(=O)N3CCCC3)cn2)cc1	?	?	-1%	1%[9.24 µM]	-22%	-1
N#Cc1ccc(CCC(=O)O)cc1	.	.	28µM*	.	.	.
CCOc1ccc(C(=O)NCCc2sc(-c3cccc(F)c3)nc2C)cc1OCC	?	18µM*	-29%	.	.	.
Cc1cccc(C)c1OCC(N)C(C)C (stereo not drawn)	13%	4%	?	5%	0%	-57*
COc1ccc(C(CNC(=O)c2cc3ccccc3o2)N2CCCCC2)cc1 (stereo not drawn)	21µM*	?	1%	-8%	-1%	?
CC(C)(C)c1ccc(Cn2nnc3c(=O)[nH]c(C4CCCN(C(=O)c5cccs5)C4)nc32)cc1 (stereo not drawn)	?	16µM*	-27%	?	?	?
COc1ccc(S(=O)(=O)NCC(c2cccs2)N2CCc3ccccc3C2)cc1 (stereo not drawn)	?	-25%	4%	0%	-3%	-3
Cc1cc(O)c(C(C)C)cc1C1(c2cc(C(C)C)c(O)cc2C)OC(=O)c2ccccc21	9.2µM*	15µM*	?	8.2µM*	16µM*	-99*
Cc1c(C(=O)NCCCc2ccncc2)cnn1-c1nccc(-c2ccccc2F)n1	18µM*	-7%[9.04 µM]	-1%	.	.	.
CCn1c2ccccc2c2nc3cc(C(=O)O)ccc3nc21	-26%	12%	-28%	?	?	-56*
COC(=O)[C@]1(Cc2ccccc2)N[C@H](CN(C)C(=O)Nc2ccc(OC)cc2)[C@@H]2C(=O)N(Cc3ccccc3)C(=O)[C@@H]21	8.2µM*	18µM*	?	-8%	-13%	-26
